The values below come from PubChem BioAssay.

For one assay, the target named is Albumin (Bos taurus) (UniProt P02769). Nature of the assay: compounds binding labelled BSA control protein – biochemical, small-molecule microarray, Alexa647 label, 635/667 nm fluorescence, artefact control for SMM control protein annotation, profiling panel (AID 1118).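 Further: score merges 667 nm emission intensity and signal-to-noise per printed compound spot.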 To be noted: BSA-A647 binding, fluorescence 635 nm, higher = more signal.
Albumin (Bos taurus), sequence (P02769 whole entry, looked up): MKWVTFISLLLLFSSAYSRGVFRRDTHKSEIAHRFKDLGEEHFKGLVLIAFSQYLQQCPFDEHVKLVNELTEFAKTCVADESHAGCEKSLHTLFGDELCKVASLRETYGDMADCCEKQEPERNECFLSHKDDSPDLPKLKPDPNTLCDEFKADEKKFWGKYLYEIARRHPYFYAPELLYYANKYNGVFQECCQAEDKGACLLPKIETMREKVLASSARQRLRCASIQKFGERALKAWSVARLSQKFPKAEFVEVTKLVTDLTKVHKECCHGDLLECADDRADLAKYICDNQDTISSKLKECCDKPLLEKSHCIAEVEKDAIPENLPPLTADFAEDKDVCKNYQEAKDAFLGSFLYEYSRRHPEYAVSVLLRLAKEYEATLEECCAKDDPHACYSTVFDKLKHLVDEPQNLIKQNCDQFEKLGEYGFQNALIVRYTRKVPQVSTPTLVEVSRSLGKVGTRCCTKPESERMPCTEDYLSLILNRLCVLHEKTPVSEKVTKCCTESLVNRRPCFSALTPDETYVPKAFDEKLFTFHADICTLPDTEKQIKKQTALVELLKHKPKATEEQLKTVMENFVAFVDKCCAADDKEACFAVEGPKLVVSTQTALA
The nature of assay [1]: probe aXIP binding to arrayed compounds – biochemical, NeuroSMM set, 635/667 nm fluorescence, primary screen (AID 1119).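 Further: probe is the protein aXip251-270 applied at 1 µg/mL to compound-printed slides; binding of probe to printed compounds measured as 667 nm fluorescence plus signal to noise.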 Conditions: small-molecule microarray, higher = more signal, called active from +8 up or from −8 down.
Assay [2] can be described thus: probe aNOTCH3 binding on compound microarray – biochemical, small-molecule microarray, 635/667 nm fluorescence, primary screen (AID 1120).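 Further: probe is a biotin-tagged antibody raised against NOTCH3 rather than NOTCH3 protein; score merges spot fluorescence near 667 nm with spot signal to noise.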 To be noted: higher = more signal.
The nature of assay [3]: probe aNOTCH2 binding on compound microarray – biochemical, small-molecule microarray, 635/667 nm fluorescence, primary screen (AID 1121).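 Further: score merges feature fluorescence read at 667 nm with its signal to noise.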 Conditions: higher = more signal.
Assay [4] addresses Carbonic anhydrase 2 (Homo sapiens) (UniProt P00918). Put plainly: compounds binding carbonic anhydrase 2 – biochemical, small-molecule microarray, Alexa647-labelled CAII, profiling panel (AID 1122). Conditions: CAII-A647 binding fluorescence, higher = more signal.
The nature of assay [5]: COS7 lysate on small-molecule microarray, probe aHis, 635 nm (AID 1123).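 Further: z-score combines 667nm fluorescence intensity with signal-to-noise per printed compound spot.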 To be noted: COS7 cell lysate, fluorescence, higher = more signal.
Assay [6] is described as follows: probe aLAP1 signal on lysate-treated microarray – cell lysate, small-molecule microarray, COS7 lysate, primary screen (AID 1124).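 Further: lysate comes from COS7 cells expressing LAP1 and is applied at 0.3 µg/mL; score merges spot fluorescence near 667 nm with signal-to-noise over triplicate slides.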 Conditions: probe aLAP1, fluorescence, higher = more signal.
Another assay has as its system Sam68 (KHDRBS1). Nature of the assay: compounds binding KHDRBS1 protein – biochemical, small-molecule microarray, 635 nm fluorescence, primary screen (AID 1125).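 Further: score merges 667 nm channel intensity with signal to noise over triplicate slides.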 To be noted: higher = more signal.
Assay [7] relates to Chordin-like protein 2 (CHRDL2). Nature of the assay: compounds binding chordin-like 2 – biochemical, small-molecule microarray, 635 nm fluorescence, primary screen (AID 1126).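 Further: printed compound slides probed with Chrdl2 protein at 4 µg/mL for 1 h at 4 C; score merges 667 nm emission intensity with signal to noise over three replicate slides.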 Conditions: fluorescence 635 nm, higher = more signal.
The target of assay [8] is Concanavalin-A (Canavalia ensiformis) (UniProt P02866). Put plainly: compounds binding concanavalin A lectin – biochemical, small-molecule microarray, Alexa647 label, 635 nm, artefact control for SMM control protein annotation, primary screen (AID 1127).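 Further: z combines 667 nm emission intensity with signal-to-noise across three replicate slides.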 Conditions: ConA-A647 binding fluorescence, higher = more signal.
Concanavalin-A (Canavalia ensiformis), sequence (P02866 whole entry, looked up): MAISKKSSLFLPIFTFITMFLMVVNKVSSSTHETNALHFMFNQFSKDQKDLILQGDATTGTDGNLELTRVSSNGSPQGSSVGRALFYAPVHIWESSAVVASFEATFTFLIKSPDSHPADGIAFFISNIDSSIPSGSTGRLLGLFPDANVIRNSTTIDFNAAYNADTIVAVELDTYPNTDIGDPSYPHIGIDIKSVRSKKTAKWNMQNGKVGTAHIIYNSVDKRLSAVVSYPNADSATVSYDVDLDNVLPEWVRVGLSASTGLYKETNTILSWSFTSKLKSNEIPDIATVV

Activity calls are given as the source filed them.

Turning to `O=C1[C@H]2[C@H]3[C@H](O)[C@H](O)CC(=NO[C@@H]4O[C@H](CO)[C@@H](O)[C@H](O)[C@H]4O)[C@@H]3CC[C@H]2C(=O)N1c1ccc(F)cc1F`, the composite z-score was 0.241 with Albumin (Bos taurus); -0.0612 in assay [2]; -0.104 in [3]; -0.0947 in assay [4]; -0.0596 in [5]; 0 in [6]. Besides, the composite z-score with Sam68 (KHDRBS1) is 0.465; in [7], 0.426; in [8], 0.262. In addition, in assay [1], the composite Z-score is -0.836 (inactive).

Regarding `CN(C)CCCNC(=O)[C@@H]1c2ccccc2C(=O)N(Cc2ccccc2)[C@H]1c1ccc(CO)cc1`, the composite z-score in the assay with Albumin (Bos taurus) is -0.688; in assay [2], -0.0971; in [3], -0.205; in [4], 0.196; in assay [5], 0.662; in assay [6], 1.37. Besides, the composite z-score in the assay with Sam68 (KHDRBS1) is -0.0257; in assay [7], -0.623; in assay [8], -0.312. For the same molecule, the composite Z-score in [1] is 0.799 (inactive).

For `COC(=O)C1=C(C)[C@@H](O)[C@@H](C)[C@H](c2c(OC)c(OC)c(C)c(OC)c2OC)O1`, the composite z-score is 0.529 with Albumin (Bos taurus); -0.0615 in assay [2]; -0.14 in assay [3]; 0.298 in [4]; 0.206 in assay [5]; -0.064 in assay [6]. The composite z-score was -0.441 in the assay on Sam68 (KHDRBS1), 0.336 in assay [7] and 0.484 in assay [8]. In addition, the composite Z-score in [1] is -0.461 (inactive).

Take `CO[C@@H]1COC(=O)CC=C[C@@H](C)[C@@H]2C=C[C@H](O)[C@@H](COC(=O)CCC[C@H]1C)O2`: the composite z-score is -0.203 in the assay with Albumin (Bos taurus); 0.0319 in assay [2]; -0.184 in [3]; -0.455 in [4]; -1.2 in [5]; 0.0206 in assay [6]. Moreover, the composite z-score in the assay with Sam68 (KHDRBS1) was 0.0503; in assay [7] it was 1.3; in assay [8], -0.239. In addition, the composite Z-score in assay [1] was 0.135 (inactive).

As to `CO[C@@H]1COC(=O)CC=C[C@@H](C)[C@@H]2C=C[C@@H](O)[C@@H](COC(=O)CC=C[C@H]1C)O2`, the composite z-score in the assay with Albumin (Bos taurus) is -0.805; in [2], 0.0864; in assay [3] it was -0.16; in assay [4], -0.235; in [5], -0.635; in assay [6] it was 0.156. Also, the composite z-score was 0.228 in the assay on Sam68 (KHDRBS1), 1.38 in assay [7] and -0.363 in assay [8]. Also, the composite Z-score in assay [1] is 0.142 (inactive).

Take `CCOC(=O)NN=C1C[C@@H](O)[C@@H](O)[C@@H]2[C@@H]3C(=O)N(C(C)(C)C)C(=O)[C@@H]3CC[C@@H]12`: the composite z-score is -0.422 with Albumin (Bos taurus); -0.0328 in [2]; -0.14 in [3]; -1.23 in assay [4]; -0.443 in [5]; 0.171 in assay [6]. For the same molecule, the composite z-score with Sam68 (KHDRBS1) was -0.605; in [7], -0.63; in [8], -0.651. Also, the composite Z-score in assay [1] was 0.136 (inactive).

Consider `COC(=O)[C@H](C)NC(=O)CCC1CC(OC(=O)NCc2cccc3ccccc23)CC2(CCCC(COC(=O)NCC3CCCCC3)O2)O1` (stereo not given in full), for which the composite z-score is -0.409 with Albumin (Bos taurus); 0.175 in assay [2]; -0.0984 in assay [3]; 0.612 in assay [4]; 1.61 in assay [5]; 0.486 in assay [6]. Besides, the values for the composite z-score (in the assay with Sam68 (KHDRBS1); in assay [7]; in assay [8]) were 1.29, 0.62 and 1.12, respectively. For the same molecule, the composite Z-score in assay [1] was -0.551 (inactive).

Consider `O=C(CS)NCCCCCNC(=O)[C@H]1C[C@H]2C(=O)N3CCC[C@H]3C(=O)N2[C@H]1c1cccc(OCCO)c1`, for which the composite z-score was -1.4 with Albumin (Bos taurus); 0.121 in [2]; -0.101 in assay [3]; 0.46 in assay [4]; 2.45 in assay [5]; 0.729 in assay [6]. Moreover, the figures for the composite z-score (in the assay with Sam68 (KHDRBS1); in assay [7]; in assay [8]) were 1.34, 1.4 and 1.2, respectively. Further, the composite Z-score in [1] was 0.62 (inactive).

Turning to `C=C(/C(=C/C[C@H](OC(=O)c1ccncc1)c1ccc(OCCO)cc1)c1cnc2ccccc2c1)C(C)C`, the composite z-score in the assay with Albumin (Bos taurus) was 0.139; in assay [2], 0.173; in assay [3] it was -0.118; in assay [4], 0.946; in [5], 0.118; in [6], 0.62. In addition, the results for the composite z-score (in the assay with Sam68 (KHDRBS1); in [7]; in [8]) were 1.32, 1.14 and 1.16, respectively. Moreover, the composite Z-score in assay [1] was 0.184 (inactive).

For the molecule `CC(=O)OC[C@H]1O[C@@H](ON=C[C@@H](C)[C@H](OCc2ccccc2)C(C)C)[C@H](OC(C)=O)[C@@H](OC(C)=O)[C@@H]1OC(C)=O`, the composite z-score with Albumin (Bos taurus) was -0.25; in [2] it was -0.0672; in assay [3], -0.159; in [4], -0.934; in assay [5], -0.0857; in assay [6], -0.246. In addition, the values for the composite z-score (in the assay on Sam68 (KHDRBS1); in [7]; in assay [8]) were 0.96, -0.838 and 0.468, respectively. In [1], the composite Z-score is 0.0474 (inactive).

As to `CCc1cc2c(nc1CC)CCN(CCC(C)=NOC[C@@H](O)COCc1ccco1)C2`, the composite z-score with Albumin (Bos taurus) was -0.576; in assay [2], 1.03; in assay [3], 0.31; in assay [4], 0.193; in [5], -0.988; in [6], 0.377. The composite z-score with Sam68 (KHDRBS1) is 0.226; in [7], 1.57; in [8], 0.212. Also, the composite Z-score in assay [1] is -0.206 (inactive).

For the molecule `N#Cc1ccc(NN2C(C(O)c3cccc4ccccc34)C=CC3C(=O)N(c4ccccc4)C(=O)C32)cc1` (stereo not given), the composite z-score in the assay with Albumin (Bos taurus) was found to be 0.595; in [2], 0.479; in assay [3], 0.0687; in [4] it was 0.696; in assay [5], 2.82; in assay [6], 0.599. In addition, the composite z-score in the assay with Sam68 (KHDRBS1) is 1.31; in [7], -0.0989; in [8] it was 0.926. For the same molecule, the composite Z-score in [1] is 0.544 (inactive).

As to `COCCOC(=O)N1C(=O)[C@@]2(c3cc(C#CCNC(N)=O)ccc31)[C@H](c1ccc(O)cc1)N1[C@H](c3ccccc3)[C@H](c3ccccc3)OC(=O)[C@H]1[C@@H]2C(=O)N1CCCCCCC1`, the composite z-score was -0.466 with Albumin (Bos taurus); 0.207 in assay [2]; -0.108 in assay [3]; 0.244 in assay [4]; 0.734 in [5]; 0.382 in assay [6]. The composite z-score with Sam68 (KHDRBS1) turned out to be 1.3; in assay [7], 1.15; in assay [8], 0.615. Also, in assay [1], the composite Z-score was -0.624 (inactive).
